# Counter-ions that a name gives are not always drawn. ± gives the standard deviation of the averaged measurements.
# Test system: Toxoplasma gondii RH (in HFF)
# Test: parasite growth relative to the screen mean (all compounds = 100%); higher = less inhibition of parasite growth
# Conditions: 5 µM; 72 h; oxygen 21 %
# Method in brief: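 Library compounds, held as 10 mM DMSO stocks, were pinned to 5 µM final onto confluent human foreskin fibroblasts in 96-well plates. The cells were infected within 2 h with RH β-Gal–GFP Toxoplasma (MOI 1:5), grown 72 h at 21% O2, and assayed for parasite number by CPRG β-Gal using in-plate standard curves. Growth is reported relative to the screen mean, in which all compounds = 100%, averaged over two screens, and CellTiter-Blue checked uninfected host-cell viability.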
row,Structure (SMILES),parasite growth [%]
1,CN1CC[C@@H]2CN3CCc4cccc(c43)[C@@H]2C1 [SDZ SER 082 fumarate],165 ± 19
2,C1CCc2nnnn2CC1 [Pentylenetetrazole],110 ± 22
3,NCCc1c[nH]c2ccc(O)cc12 [Serotonin],106 ± 15
4,CC(C)(Cc1c[nH]c2ccc(Cl)cc12)NCCOc1ccccc1OCC1CC1,< 0
5,C[N+]1(C)CCc2cc3c(cc2[C@H]1[C@@H]1OC(=O)c2c1ccc1c2OCO1)OCO3 [(-)-Bicuculline methiodide],108 ± 8.7
6,O=[N+]([O-])c1cc(O)c(O)c([N+](=O)[O-])c1,80.4 ± 42
7,O=C(O)C1=CCCN(CCOC(c2ccc(C(F)(F)F)cc2)c2ccc(C(F)(F)F)cc2)C1 [CI 966 hydrochloride],137 ± 5.2
8,"Cc1cc(C)cc(C(=O)OC2C[C@H]3CC[C@@H](C2)N3C)c1 (stereo partly drawn) [Tropanyl-3,5-dimethylbenzoate]",97.3 ± 3.6
9,CCOc1cncc(/C=C/CCNC)c1 [TC 2559 difumarate],90.8 ± 7
10,CCC(Oc1ccc(Cl)cc1)C(=O)OC1C[C@H]2CC[C@@H](C1)N2C (stereo partly drawn) [SM-21 maleate],95.2 ± 2.9
11,COc1ccc(CNC(=O)/C=C/c2ccc3[nH]cc(CCN(C)C)c3c2)cc1,98.3 ± 31
12,C=CCN1C[C@H](C)N([C@H](c2ccc(C(=O)N(CC)CC)cc2)c2cccc(OC)c2)C[C@H]1C,42.5 ± 3.7
13,CN1Cc2ccccc2[C@@H]2c3cccc4[nH]cc(c34)C[C@H]21,132 ± 9.8
14,CN1[C@@H]2CC[C@H]1CC(OC(=O)N1Cc3ccccc3NC1=O)C2 (stereo partly drawn) [DAU 5884 hydrochloride],97.7 ± 16
15,c1ccc(C2CC2)c(OCC2=NCCN2)c1 [Cirazoline hydrochloride],91.7 ± 19
16,Cc1ccc2c(c1)C1(CCN(CCc3nc(-c4ccccc4)oc3C)CC1)OC(=O)N2,96.7 ± 3.8
17,S=C=Nc1cccc(C2(N3CCCCC3)CCCCC2)c1 [Metaphit],51.3 ± 6
18,Clc1cccc(SC2CCNCC2)n1 [Anpirtoline hydrochloride],76.4 ± 27
19,CC1=NN=C(c2ccc(N)cc2)c2cc3c(cc2C1)OCO3,47.2 ± 4.7

row,Structure (SMILES),parasite growth [%]
1,N#Cc1ccc(N2CCN(C(=O)COc3ccc4[nH]cc(CCN)c4c3)CC2)cc1 [Donitriptan hydrochloride],78.6 ± 12
2,NC(C(=O)O)c1nn[nH]n1 (racemic) [(RS)-(Tetrazol-5-yl)glycine],146 ± 30
3,C/C(O)=C(\C#N)C(=O)Nc1cc(Br)ccc1Br,130 ± 7.2
4,C[C@H](N)Cc1cnc[nH]1 [(S)-(+)-a-Methylhistamine dihydrobromide],113 ± 11
5,CN1[C@@H]2CC[C@H]1C[C@@H](OC(=O)c1cc(Cl)cc(Cl)c1)C2,70.1 ± 18
6,CCN(CC)CCO[C@H]1CC[C@@]2(C)C(=CC[C@@H]3[C@@H]2CC[C@]2(C)C(=O)CC[C@@H]32)C1,79.6 ± 24
7,CCCN1CCC[C@@H]2Cc3n[nH]cc3C[C@H]21 [(-)-Quinpirole hydrochloride],143.8 ± 1.3
8,Cc1[nH]c2ccc(O)cc2c1CCN [2-Methyl-5-hydroxytryptamine hydrochloride],139 ± 37
9,C=CCN1CC[C@]23c4c5ccc(O)c4O[C@H]2/C(=N/NC(=O)c2ccccc2)CC[C@@]3(O)[C@H]1C5 [Naloxone benzoylhydrazone],108 ± 34
10,C=CCN1CC[C@]23c4c5ccc(O)c4O[C@H]2C(=O)CC[C@@]3(O)[C@H]1C5 [Naloxone hydrochloride],143 ± 14
11,COc1ccc(C(=O)N2CCCC2=O)cc1 [Aniracetam],97.2 ± 53
12,C[N+]1(C)CCc2cc3c(cc2[C@H]1[C@@H]1OC(=O)c2c1ccc1c2OCO1)OCO3 [(-)-Bicuculline methochloride],120 ± 37
13,Oc1cc2c(cc1O)[C@H]1c3ccccc3CN[C@@H]1CC2 (racemic) [Dihydrexidine hydrochloride],153 ± 4.6
14,CCNC(=O)[C@H]1O[C@@H](n2cnc3c(N)ncnc32)[C@H](O)[C@@H]1O,93 ± 12
15,CC(C)(C)OC(=O)c1ncn2c1[C@@H]1CCCN1C(=O)c1c(Br)cccc1-2 [Bretazenil],87.1 ± 5.4
16,CS(=O)(=O)Nc1ccc(Cc2noc(-c3ccc4[nH]cc(CCN)c4c3)n2)cc1,124 ± 6.6
17,O=Cc1cn(Cc2ccc(Cl)cc2)c2ccccc12 [Oncrasin 1],113 ± 44
18,COc1cc2c(cc1O)C(CCc1ccc(Cl)cc1)N(C)CC2 (stereo not drawn),58.7 ± 22
19,Cn1cc(C(=O)C(=O)N[C@H]2CN3CCC2CC3)c2ccccc21,96.5 ± 6.7
